Residual activity data for 1 compound are collected here from ChEMBL document CHEMBL2218924, “A broad activity screen in support of a chemogenomic map for kinase signalling research and drug discovery” (Biochem J, 2013).

The target in assay [1] is T1, TGF-beta receptor type-1 (Homo sapiens) (UniProt P36897).
T1 sequence (whole entry): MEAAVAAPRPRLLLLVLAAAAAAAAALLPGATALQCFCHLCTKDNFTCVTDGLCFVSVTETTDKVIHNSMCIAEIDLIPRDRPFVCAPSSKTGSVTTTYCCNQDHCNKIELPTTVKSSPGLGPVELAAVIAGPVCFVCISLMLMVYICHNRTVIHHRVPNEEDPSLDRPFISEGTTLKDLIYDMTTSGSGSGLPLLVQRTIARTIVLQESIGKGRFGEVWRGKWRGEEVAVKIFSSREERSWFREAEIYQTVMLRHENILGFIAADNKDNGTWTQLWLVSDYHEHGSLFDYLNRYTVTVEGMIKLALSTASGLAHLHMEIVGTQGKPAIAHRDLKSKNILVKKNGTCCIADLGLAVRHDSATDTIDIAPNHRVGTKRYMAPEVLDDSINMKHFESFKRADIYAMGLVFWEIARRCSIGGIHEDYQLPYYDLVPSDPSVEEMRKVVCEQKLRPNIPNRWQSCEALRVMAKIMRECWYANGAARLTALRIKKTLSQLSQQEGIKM
The note with it: at 1 µM.

The target of assay [2] is T1, TGF-beta receptor type-1 (Homo sapiens). The note with it: at 10 µM.
Assay [3] has as its target Insulin-like growth factor 1 receptor (Homo sapiens) (UniProt P08069). Particulars: at 1 µM.
Assay [4] shares this target. Particulars: at 10 µM.
Assay [5] deals with T2, Inhibitor of nuclear factor kappa-B kinase subunit alpha (Homo sapiens) (UniProt O15111).
T2 sequence (whole entry): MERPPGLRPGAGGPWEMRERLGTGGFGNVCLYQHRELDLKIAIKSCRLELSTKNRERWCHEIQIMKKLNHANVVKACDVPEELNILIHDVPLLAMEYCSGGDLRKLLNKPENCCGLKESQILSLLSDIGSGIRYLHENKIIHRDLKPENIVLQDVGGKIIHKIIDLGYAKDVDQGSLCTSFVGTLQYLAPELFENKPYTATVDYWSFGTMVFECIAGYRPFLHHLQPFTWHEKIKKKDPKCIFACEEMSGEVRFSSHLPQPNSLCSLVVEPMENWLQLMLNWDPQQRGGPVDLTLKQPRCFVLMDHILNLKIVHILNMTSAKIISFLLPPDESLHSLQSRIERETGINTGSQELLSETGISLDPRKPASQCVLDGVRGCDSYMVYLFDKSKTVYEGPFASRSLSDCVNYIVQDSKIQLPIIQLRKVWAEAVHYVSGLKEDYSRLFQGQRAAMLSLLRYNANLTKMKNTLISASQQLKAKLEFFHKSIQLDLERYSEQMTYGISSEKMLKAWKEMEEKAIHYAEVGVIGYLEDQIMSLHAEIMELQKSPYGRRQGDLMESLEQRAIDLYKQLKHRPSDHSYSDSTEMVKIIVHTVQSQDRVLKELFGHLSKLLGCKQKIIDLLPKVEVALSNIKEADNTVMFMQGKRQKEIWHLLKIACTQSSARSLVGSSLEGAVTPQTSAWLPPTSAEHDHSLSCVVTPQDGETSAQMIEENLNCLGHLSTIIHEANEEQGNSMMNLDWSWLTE
The note with it: at 1 µM.

The target in assay [6] is T2, Inhibitor of nuclear factor kappa-B kinase subunit alpha (Homo sapiens). Particulars: at 10 µM.
The target in assay [7] is T3, Inhibitor of nuclear factor kappa-B kinase subunit beta (Homo sapiens) (UniProt O14920).
T3 sequence (whole entry): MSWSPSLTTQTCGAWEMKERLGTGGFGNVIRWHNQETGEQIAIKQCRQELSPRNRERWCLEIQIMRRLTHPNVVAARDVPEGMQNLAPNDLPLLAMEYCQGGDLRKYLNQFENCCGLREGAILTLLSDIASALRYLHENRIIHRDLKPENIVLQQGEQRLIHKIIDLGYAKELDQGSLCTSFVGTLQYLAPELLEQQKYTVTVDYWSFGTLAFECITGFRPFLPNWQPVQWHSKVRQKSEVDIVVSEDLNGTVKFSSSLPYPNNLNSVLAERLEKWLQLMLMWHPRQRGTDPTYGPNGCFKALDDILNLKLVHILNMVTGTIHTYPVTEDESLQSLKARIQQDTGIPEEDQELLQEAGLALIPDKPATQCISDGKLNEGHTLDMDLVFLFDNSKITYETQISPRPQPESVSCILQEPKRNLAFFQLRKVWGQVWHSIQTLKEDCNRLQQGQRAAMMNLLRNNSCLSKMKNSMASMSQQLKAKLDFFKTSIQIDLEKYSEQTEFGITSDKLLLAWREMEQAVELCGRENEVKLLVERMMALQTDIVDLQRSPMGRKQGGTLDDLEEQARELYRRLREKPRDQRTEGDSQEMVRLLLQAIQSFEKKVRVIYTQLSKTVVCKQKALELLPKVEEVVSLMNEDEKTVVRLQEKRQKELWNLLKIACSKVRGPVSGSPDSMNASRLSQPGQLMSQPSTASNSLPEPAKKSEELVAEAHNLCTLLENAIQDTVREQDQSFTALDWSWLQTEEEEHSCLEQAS
Particulars: at 1 µM.

The target in assay [8] is T3, Inhibitor of nuclear factor kappa-B kinase subunit beta (Homo sapiens). The note with it: at 10 µM.
Assay [9] has as its target Insulin receptor (Homo sapiens) (UniProt P06213). The note with it: at 1 µM.

Insulin-like growth factor 1 receptor (Homo sapiens), sequence (P08069 31-736 limits assumed): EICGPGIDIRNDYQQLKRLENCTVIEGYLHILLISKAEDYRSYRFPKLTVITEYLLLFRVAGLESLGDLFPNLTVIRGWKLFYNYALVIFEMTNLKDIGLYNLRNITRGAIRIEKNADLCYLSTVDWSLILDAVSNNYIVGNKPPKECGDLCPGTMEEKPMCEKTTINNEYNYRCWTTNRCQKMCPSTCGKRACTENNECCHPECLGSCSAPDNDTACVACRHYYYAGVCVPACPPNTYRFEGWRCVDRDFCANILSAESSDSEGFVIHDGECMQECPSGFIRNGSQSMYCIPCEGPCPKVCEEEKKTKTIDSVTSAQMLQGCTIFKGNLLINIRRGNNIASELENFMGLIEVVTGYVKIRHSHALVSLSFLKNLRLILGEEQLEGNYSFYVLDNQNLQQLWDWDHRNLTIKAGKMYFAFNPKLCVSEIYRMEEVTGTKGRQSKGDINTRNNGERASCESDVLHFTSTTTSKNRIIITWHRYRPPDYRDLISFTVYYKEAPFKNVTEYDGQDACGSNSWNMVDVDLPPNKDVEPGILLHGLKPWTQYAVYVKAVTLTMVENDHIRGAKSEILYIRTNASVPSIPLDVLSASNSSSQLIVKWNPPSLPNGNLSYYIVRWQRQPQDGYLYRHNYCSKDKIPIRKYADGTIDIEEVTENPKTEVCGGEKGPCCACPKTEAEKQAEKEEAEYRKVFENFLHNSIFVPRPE
Insulin-like growth factor 1 receptor (Homo sapiens), sequence (P08069 741-1367 limits assumed): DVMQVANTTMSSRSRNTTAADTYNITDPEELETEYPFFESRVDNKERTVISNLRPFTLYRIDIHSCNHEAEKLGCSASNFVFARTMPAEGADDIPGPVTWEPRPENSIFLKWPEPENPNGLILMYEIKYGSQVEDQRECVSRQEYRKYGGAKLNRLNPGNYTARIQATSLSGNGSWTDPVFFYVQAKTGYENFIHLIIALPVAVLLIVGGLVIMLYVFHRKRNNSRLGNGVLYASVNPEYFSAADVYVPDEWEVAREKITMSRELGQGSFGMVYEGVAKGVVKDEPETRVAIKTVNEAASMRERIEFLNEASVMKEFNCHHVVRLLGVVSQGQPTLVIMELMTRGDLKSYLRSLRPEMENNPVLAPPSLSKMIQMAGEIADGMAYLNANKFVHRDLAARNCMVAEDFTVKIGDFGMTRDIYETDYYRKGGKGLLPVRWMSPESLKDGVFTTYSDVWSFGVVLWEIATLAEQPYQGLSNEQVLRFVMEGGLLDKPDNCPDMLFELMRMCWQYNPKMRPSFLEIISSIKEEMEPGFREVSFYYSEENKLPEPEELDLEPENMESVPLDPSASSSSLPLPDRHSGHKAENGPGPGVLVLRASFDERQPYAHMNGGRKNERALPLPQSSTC
Insulin receptor (Homo sapiens), sequence (P06213 28-758 limits assumed): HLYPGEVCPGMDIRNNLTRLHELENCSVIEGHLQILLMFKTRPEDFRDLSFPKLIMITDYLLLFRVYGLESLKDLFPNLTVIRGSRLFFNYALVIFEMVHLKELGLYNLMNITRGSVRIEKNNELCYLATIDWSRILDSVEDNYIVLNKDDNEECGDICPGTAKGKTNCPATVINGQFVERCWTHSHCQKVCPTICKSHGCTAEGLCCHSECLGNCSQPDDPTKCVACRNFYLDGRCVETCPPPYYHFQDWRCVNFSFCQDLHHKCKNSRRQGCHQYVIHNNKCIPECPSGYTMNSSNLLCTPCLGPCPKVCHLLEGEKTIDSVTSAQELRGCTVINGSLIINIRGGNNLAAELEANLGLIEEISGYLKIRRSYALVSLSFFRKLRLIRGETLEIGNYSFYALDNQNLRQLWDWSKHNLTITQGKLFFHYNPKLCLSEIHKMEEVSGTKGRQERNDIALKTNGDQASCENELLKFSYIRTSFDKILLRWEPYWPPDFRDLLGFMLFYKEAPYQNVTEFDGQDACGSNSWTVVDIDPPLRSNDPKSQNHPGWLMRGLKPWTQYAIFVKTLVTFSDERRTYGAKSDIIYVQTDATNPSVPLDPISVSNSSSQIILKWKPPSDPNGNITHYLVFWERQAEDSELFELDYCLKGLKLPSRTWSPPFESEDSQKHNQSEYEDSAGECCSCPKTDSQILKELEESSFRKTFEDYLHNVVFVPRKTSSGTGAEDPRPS
Insulin receptor (Homo sapiens), sequence (P06213 763-1382 limits assumed): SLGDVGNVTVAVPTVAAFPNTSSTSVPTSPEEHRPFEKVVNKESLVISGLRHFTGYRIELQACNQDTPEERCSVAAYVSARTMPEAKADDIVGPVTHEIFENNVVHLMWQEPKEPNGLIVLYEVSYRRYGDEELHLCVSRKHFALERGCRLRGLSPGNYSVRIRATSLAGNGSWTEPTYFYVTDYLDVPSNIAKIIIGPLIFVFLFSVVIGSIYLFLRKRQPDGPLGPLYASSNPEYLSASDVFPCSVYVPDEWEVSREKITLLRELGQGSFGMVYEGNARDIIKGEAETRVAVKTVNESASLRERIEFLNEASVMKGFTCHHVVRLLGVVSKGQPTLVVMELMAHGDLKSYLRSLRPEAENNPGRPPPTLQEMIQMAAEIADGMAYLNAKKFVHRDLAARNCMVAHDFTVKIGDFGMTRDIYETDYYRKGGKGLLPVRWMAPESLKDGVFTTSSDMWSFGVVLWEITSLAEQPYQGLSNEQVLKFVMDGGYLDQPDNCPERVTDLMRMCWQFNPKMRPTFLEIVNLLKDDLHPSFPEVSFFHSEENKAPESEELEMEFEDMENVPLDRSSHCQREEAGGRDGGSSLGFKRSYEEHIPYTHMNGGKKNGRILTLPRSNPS

The term residual activity denotes the signal under treatment as a percentage of the control signal. Turning to `Cc1cc(Nc2nc(-c3ccccc3)nc3ccccc23)n[nH]1`, the residual activity in [1] is 96%; in [2] it was 78%; in [3], 20%; in assay [4], 1%; in assay [5], 102%; in [6], 72%. The residual activity stood at 78% in [7], 51% in [8] and 16% in [9].
